Measurements: PubChem BioAssay (NCATS)
Records with an inconclusive call do not appear. Calls of active or inactive are those of the source. Calls come from the whole dose curve.

Tests used:
[1] = Primary qHTS for inhibitors of SARS-S pseudo-typed particle cell entry (AID 1479145); note: nearly all actives have a fitted effect of over 45% in size; note: potency is the fitted concentration of half-maximal effect
[2] = Primary qHTS for Huh7 cytotoxicity: counterscreen for inhibitors of MERS-S pseudotyped particle cell entry (AID 1479147)
[3] = Primary qHTS for inhibitors of MERS-S pseudo-typed particle cell entry (AID 1479149); note: nearly all actives have a fitted effect of over 60% in size; note: potency is the fitted concentration of half-maximal effect
[4] = Primary qHTS for Vero E6 cytotoxicity: counterscreen for inhibitors of SARS-S pseudo-typed particle cell entry (AID 1479150); note: potency is the fitted concentration of half-maximal effect
[5] = Confirmatory qHTS for VERO E6 Cytotoxicity Assay: Counterscreen for SARS-CoV-2 CPE Assay (AID 1508605); note: nearly all actives have a fitted effect of over 60% in size; note: potency is the fitted concentration of half-maximal effect
[6] = Confirmatory qHTS for activators (rescue) of SARS-CoV-2 Cytopathic Effect (CPE) (AID 1508606); note: potency is the fitted concentration of half-maximal effect; nearly all actives have a fitted effect of over 70% in size

Measured: Potency

CN1CCCN=C1COC(=O)C(O)(c1ccccc1)C1CCCCC1 (stereo unspecified)
inactive: [1] | [2] | [3] | [4]

C[C@]12CC[C@@H]3c4ccc(O)cc4CC[C@H]3[C@@H]1CCC2=O
inactive: [1] | [2] | [3] | [4]

C=CCOc1ccccc1OCC(O)CNC(C)C (stereo unspecified)
inactive: [1] | [2] | [3] | [4]

Cc1nnc(C(=O)NC(C)(C)c2nc(C(=O)NCc3ccc(F)cc3)c(O)c(=O)n2C)o1
inactive: [1] | [2] | [3] | [4]

CC(=O)OCC1=C(C(=O)O)N2C(=O)[C@@H](NC(=O)CSc3ccncc3)[C@H]2SC1
inactive: [1] | [2] | [3] | [4]

CCC(=O)c1ccc(O)cc1
inactive: [1] | [2] | [3] | [4]

CCOC(=O)c1ccc(C#Cc2ccc3c(c2)C(C)(C)CCS3)nc1
inactive: [1] | [2] | [3] | [4]

CCOc1ccc2nc(S(N)(=O)=O)sc2c1
inactive: [1] | [2] | [3] | [4]

CC1(C)S[C@@H]2[C@H](N=CN3CCCCCC3)C(=O)N2[C@H]1C(=O)O
inactive: [1] | [2] | [3] | [4]

CN1[C@@H]2CC[C@H]1CC(NC(=O)n1c(=O)[nH]c3ccccc31)C2 (stereo partly specified)
inactive: [1] | [2] | [3] | [4]

Oc1c(Cl)cc(Cl)c(Cl)c1Cc1c(O)c(Cl)cc(Cl)c1Cl
inactive: [2]
active: [1] 2.82 µM | [3] 3.55 µM | [4] 5.62 µM

CC1=C(C)C(=O)C(C(CCCCCC(=O)O)c2ccccc2)=C(C)C1=O (stereo unspecified)
inactive: [1] | [2] | [3] | [4]

O=C(CCCCCCCCC#CI)Oc1ccccc1
inactive: [1] | [2] | [3] | [4]

O=C(O)CCc1nc(-c2ccccc2)c(-c2ccccc2)o1
inactive: [1] | [2] | [3] | [4]

CC(=C(CCOC(=O)C(C)C)SSC(CCOC(=O)C(C)C)=C(C)N(C=O)Cc1cnc(C)nc1N)N(C=O)Cc1cnc(C)nc1N
inactive: [1] | [2] | [3] | [4]

CCOC(=O)OC(C)OC(=O)[C@@H]1N2C(=O)[C@@H](NC(=O)[C@H](N)c3ccccc3)[C@H]2SC1(C)C (stereo partly specified)
inactive: [1] | [2] | [3] | [4]

C[C@H](CCC(=O)O)[C@H]1CC[C@H]2[C@@H]3C(=O)C[C@@H]4CC(=O)CC[C@]4(C)[C@H]3CC(=O)[C@]12C
inactive: [1] | [2] | [3] | [4]

O=c1cc(CO)occ1O
inactive: [1] | [2] | [3] | [4]

NC(N)=NC(=O)c1nc(Cl)c(N)nc1N
inactive: [1] | [2] | [3] | [4]

COc1cc(O)c(C(=O)c2ccccc2)cc1S(=O)(=O)O
inactive: [1] | [2] | [3] | [4]

CCCN(CCC)C(=O)C(CCC(=O)O)NC(=O)c1ccccc1 (stereo unspecified)
inactive: [1] | [2] | [3] | [4]

O=C(CCCN1CCN(c2ccccn2)CC1)c1ccc(F)cc1
inactive: [1] | [2] | [3] | [4]

N[C@@H](CSCCCO)C(=O)O
inactive: [1] | [2] | [3] | [4]

Cc1ccc(C(C)OC(=O)C2(C)CCC(C(=O)O)C2(C)C)cc1 (stereo unspecified)
inactive: [1] | [2] | [3] | [4]

CC(C)Cc1ccc(C(C)C(=O)OCc2ccccn2)cc1 (stereo unspecified)
inactive: [1] | [2] | [3] | [4]

CN(C)CC/C=C1\c2ccccc2Sc2ccc(Cl)cc21
active: [1] 10 µM | [3] 25.1 µM | [6] 8.91 µM
inactive: [2] | [4] | [5]

CCCOc1ccc2nc(NC(=O)OC)[nH]c2c1
inactive: [1] | [2] | [3] | [4]

CCOC(=O)C1=C[C@]2(CC)CCCN3CCc4c(n1c1ccccc41)[C@@H]32
inactive: [1] | [2] | [4]

O=C(O)C(=O)Nc1cccc(-c2nn[nH]n2)c1
inactive: [1] | [2] | [3] | [4]

Cn1c(=O)c2c(ncn2C)n(C)c1=O
inactive: [1] | [2] | [4]

C[C@]12CCC(=O)C=C1[C@@H]1C[C@@H]1[C@H]1[C@@H]3[C@@H]4C[C@@H]4[C@@]4(CCC(=O)O4)[C@@]3(C)CC[C@@H]12
inactive: [1] | [2] | [4]

FC(F)(F)C(F)(F)C(F)(F)C(F)(F)C(F)(F)C(F)(F)C(F)(F)C(F)(F)Br
inactive: [1] | [2] | [4]

CN1C[C@H](C(=O)N[C@]2(C)O[C@@]3(O)[C@@H]4CCCN4C(=O)[C@H](Cc4ccccc4)N3C2=O)C[C@@H]2c3cccc4[nH]cc(c34)C[C@H]21
inactive: [1] | [2] | [4]

CCOc1c(N2CCOCC2)cnn(C)c1=O
inactive: [1] | [2] | [3] | [4]

N=C(N)c1ccc2cc(OC(=O)c3ccc(N=C(N)N)cc3)ccc2c1
inactive: [1] | [2] | [4]

C[N+]1(CC2COC(c3ccccc3)(C3CCCCC3)O2)CCCCC1 (stereo unspecified)
inactive: [1] | [2] | [4]

COc1ccc2[nH]c(S(=O)Cc3ncc(C)c(OC)c3C)nc2n1 (stereo unspecified)
inactive: [2] | [4]
active: [1] 20 µM

CCOC(=O)Cn1cccc1-c1nc(-c2ccc(OC)cc2)c(-c2ccc(OC)cc2)s1
active: [1] 14.1 µM
inactive: [2] | [4]

COc1ccc(-c2cc(C(F)F)nn2-c2ccc(S(N)(=O)=O)cc2)cc1F
inactive: [1] | [2] | [4]

CC(C)C(=O)Nc1cccc(C2CN3CCSC3=N2)c1 (stereo unspecified)
inactive: [1] | [2] | [4]

CC(=O)[C@H]1CC[C@H]2[C@@H]3CC=C4C[C@@H](O)CC[C@]4(C)[C@H]3CC[C@]12C
inactive: [1] | [2] | [4]

O=C(O)CNC(=O)c1ccccc1I
inactive: [1] | [2] | [4]

Cc1cc(C(C)(C)C)c(O)c(C)c1CC1=NCCN1
inactive: [1] | [2] | [3] | [4]

COc1cc(OC)cc(OC)c1
inactive: [1] | [2] | [3] | [4]

CC(C)[C@@H]1CC[C@@H](C)CC1=O
inactive: [1] | [2] | [4]

CCCC(=O)O[C@]1(C(=O)CCl)[C@@H](C)C[C@H]2[C@@H]3CCC4=CC(=O)C=C[C@]4(C)[C@@]3(F)C(=O)C[C@@]21C
inactive: [1] | [2] | [4]

Cc1[nH]c(C)c(Cl)c(=O)c1Cl
inactive: [1] | [2] | [3] | [4]

CC[C@H](NC(C)C)[C@H](O)c1ccc(O)c2[nH]c(=O)ccc12
inactive: [1] | [2] | [3] | [4]

O=C(O)CCC(=O)c1ccc(-c2ccccc2)cc1
inactive: [1] | [2] | [3] | [4]

CCCCC[C@H](O)C=C[C@H]1[C@H](O)CC(=O)[C@H]1CC=CCCCC(=O)O
inactive: [1] | [2] | [3] | [4]

CCN(CCCCOC(=O)c1ccc(OC)c(OC)c1)C(C)Cc1ccc(OC)cc1 (stereo unspecified)
active: [1] 11.2 µM
inactive: [2] | [4]

CC(C(O)c1ccc(O)cc1)N1CCC(Cc2ccccc2)CC1 (stereo unspecified)
inactive: [1] | [2] | [3] | [4]

CCCSS/C(CCO)=C(\C)N(C=O)Cc1cnc(C)nc1N
inactive: [1] | [2] | [3] | [4]

NS(=O)(=O)c1cc2c(cc1Cl)NC(C1CC3C=CC1C3)NS2(=O)=O (stereo unspecified)
inactive: [1] | [2] | [3] | [4]

CCOC(=O)C(C)(C)Oc1ccc(Cl)cc1
inactive: [1] | [2] | [3] | [4]

CCC(CN)=C(c1ccccc1)c1ccccc1
inactive: [1] | [2] | [4]

CCN(CC)C(=O)C1CN2CCc3cc(OC)c(OC)cc3C2CC1OC(C)=O (stereo unspecified)
inactive: [1] | [2] | [3] | [4]

C#C[C@]1(O)CC[C@H]2[C@@H]3[C@H](C)CC4=C(CCC(=O)C4)[C@H]3CC[C@@]21C
inactive: [1] | [2] | [3] | [4]

CCOC(=O)[C@H](CCc1ccccc1)N[C@H]1CCc2ccccc2N(CC(=O)O)C1=O
not listed: [6]
inactive: all other assays above

CN1C(=O)CC(c2ccccc2)C1=O (stereo unspecified)
inactive: [1] | [2] | [3] | [4]

C[N+]1(CC2COC(c3ccccc3)(c3ccccc3)O2)CCCCC1 (stereo unspecified)
inactive: [1] | [2] | [3] | [4]

CC(C)(C)c1ccc(C(O)CCCN2CCC(C(O)(c3ccccc3)c3ccccc3)CC2)cc1 (stereo unspecified)
inactive: [1] | [2] | [4]

COc1cc(C(=O)OCCCN2CCCN(CCCOC(=O)c3cc(OC)c(OC)c(OC)c3)CC2)cc(OC)c1OC
active: [1] 11.2 µM
inactive: [2] | [4]

CN1CCCC(CC2c3ccccc3Sc3ccccc32)C1 (stereo unspecified)
inactive: [4]
active: [1] 20 µM

Oc1c(Cl)cc(Cl)cc1Sc1cc(Cl)cc(Cl)c1O
inactive: [2]

CCCCOc1cc(C(=O)OCCN(CC)CC)ccc1N
inactive: [1] | [4]

O=C(O)c1cccc(-c2noc(-c3ccccc3F)n2)c1
inactive: [1] | [3]

C/C=C(/C(=C/C)c1ccc(O)cc1)c1ccc(O)cc1
inactive: [2] | [3] | [4]

OC[C@H]1O[C@@H](n2cnc3c(=S)nc[nH]c32)[C@H](O)[C@@H]1O
inactive: [1] | [3]

Oc1c(I)cc(Cl)c2cccnc12
active: [5] 3.16 µM
inactive: [1] | [4]

CCN(CCCc1ccccc1)CCCc1ccccc1
inactive: [1] | [2] | [4]

CC[C@H](c1ccc(O)cc1)[C@@H](CC)c1ccc(O)cc1
inactive: [1] | [2] | [4]

CCN(CC)CCCN(c1ccccc1)C1Cc2ccccc2C1
active: [1] 17.8 µM
inactive: [4]

COc1ccc(CCN(C)CCCC(C#N)(c2cc(OC)c(OC)c(OC)c2)C(C)C)cc1OC (stereo unspecified)
inactive: [2] | [3]

COc1ccc(-c2nc3ccc(C4=NNC(=O)CC4C)cc3[nH]2)cc1 (stereo unspecified)
inactive: [1] | [3] | [4]

CC(C)=CCC/C(C)=C/CC/C(C)=C/C(=O)OCC(=O)[C@@]1(O)CC[C@H]2[C@@H]3CCC4=CC(=O)C=C[C@]4(C)[C@H]3[C@@H](O)C[C@@]21C
inactive: [1] | [4]
